Holding throughout (experiment): DAPPL (digital affinity profiling via proximity ligation, sequencing); 10 mM Tris-HCl pH 7.5, 50 mM NaCl, 1 mM DTT, 4% glycerol, room temperature, 30 min; GST-TFs on glutathione beads, 16-mer random dsDNA library, 0.1% formaldehyde crosslink after washing; high values mean tight binding
In experiment [1] the target is T1, FLI1 (Homo sapiens, UniProt Q01543 1-452).
T1 sequence: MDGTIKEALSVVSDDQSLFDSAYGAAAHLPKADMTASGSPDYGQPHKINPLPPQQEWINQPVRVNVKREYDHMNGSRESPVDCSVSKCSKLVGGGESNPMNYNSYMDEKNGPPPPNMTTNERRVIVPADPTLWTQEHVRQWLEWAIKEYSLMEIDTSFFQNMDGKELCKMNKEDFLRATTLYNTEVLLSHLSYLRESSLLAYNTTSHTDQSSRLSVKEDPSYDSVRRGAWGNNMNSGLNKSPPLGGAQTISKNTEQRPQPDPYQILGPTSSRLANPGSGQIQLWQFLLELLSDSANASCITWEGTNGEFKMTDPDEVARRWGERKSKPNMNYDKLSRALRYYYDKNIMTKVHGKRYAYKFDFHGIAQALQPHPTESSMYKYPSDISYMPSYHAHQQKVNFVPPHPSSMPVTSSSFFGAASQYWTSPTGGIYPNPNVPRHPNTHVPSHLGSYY
To be noted: protein: recombinant; tags: N-terminal GST; dsDNA, one strand shown. An outline of the steps:
(§1)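 Human transcription factors were made in yeast as GST fusions, captured on glutathione beads and barcoded with DNA. With a tag-only sample included, the pool was incubated with 200 nmole of a random double-stranded 16-mer DNA library in Tris/NaCl/DTT/glycerol buffer at room temperature for 30 min, then crosslinked with 0.1% formaldehyde after washing, ligated by proximity, amplified and sequenced. For binding signal, each hexamer's read frequency for a factor is divided by its frequency for the tag-only sample.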

Experiment [2] concerns the target T2, ELK1 (Homo sapiens, UniProt P19419 1-428).
T2 sequence: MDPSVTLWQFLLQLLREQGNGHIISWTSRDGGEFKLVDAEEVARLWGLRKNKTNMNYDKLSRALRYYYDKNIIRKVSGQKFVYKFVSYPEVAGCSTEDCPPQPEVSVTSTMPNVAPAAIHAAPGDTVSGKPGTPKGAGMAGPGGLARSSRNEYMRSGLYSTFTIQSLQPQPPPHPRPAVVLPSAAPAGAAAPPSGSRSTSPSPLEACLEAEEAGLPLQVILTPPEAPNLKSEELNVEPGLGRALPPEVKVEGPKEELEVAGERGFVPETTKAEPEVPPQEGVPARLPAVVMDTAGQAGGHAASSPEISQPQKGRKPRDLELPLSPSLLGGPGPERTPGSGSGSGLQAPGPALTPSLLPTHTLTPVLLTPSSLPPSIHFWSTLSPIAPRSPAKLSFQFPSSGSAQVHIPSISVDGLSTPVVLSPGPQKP
As to conditions: protein: recombinant; tags: N-terminal GST; dsDNA, one strand shown. In short, it runs like this: as §1

The target of experiment [3] is T3, GABPA (Homo sapiens, UniProt Q06546 1-454).
T3 sequence: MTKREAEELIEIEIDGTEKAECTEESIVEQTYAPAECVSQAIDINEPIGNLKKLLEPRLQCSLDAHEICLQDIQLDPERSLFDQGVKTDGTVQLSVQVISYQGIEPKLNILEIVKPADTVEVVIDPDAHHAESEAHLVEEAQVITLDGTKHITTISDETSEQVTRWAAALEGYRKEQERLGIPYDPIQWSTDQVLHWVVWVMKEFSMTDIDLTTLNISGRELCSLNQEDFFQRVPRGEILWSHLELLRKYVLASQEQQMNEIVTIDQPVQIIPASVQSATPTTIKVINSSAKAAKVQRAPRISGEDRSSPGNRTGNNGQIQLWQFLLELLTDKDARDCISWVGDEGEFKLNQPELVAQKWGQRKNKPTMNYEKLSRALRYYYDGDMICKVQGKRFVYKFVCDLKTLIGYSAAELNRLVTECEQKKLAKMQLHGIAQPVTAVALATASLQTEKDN
To be noted: protein: recombinant; tags: N-terminal GST; dsDNA, one strand shown. An outline of the steps:
as §1

For experiment [4], the target named is T4, ERG (Homo sapiens, UniProt P11308 1-479).
T4 sequence: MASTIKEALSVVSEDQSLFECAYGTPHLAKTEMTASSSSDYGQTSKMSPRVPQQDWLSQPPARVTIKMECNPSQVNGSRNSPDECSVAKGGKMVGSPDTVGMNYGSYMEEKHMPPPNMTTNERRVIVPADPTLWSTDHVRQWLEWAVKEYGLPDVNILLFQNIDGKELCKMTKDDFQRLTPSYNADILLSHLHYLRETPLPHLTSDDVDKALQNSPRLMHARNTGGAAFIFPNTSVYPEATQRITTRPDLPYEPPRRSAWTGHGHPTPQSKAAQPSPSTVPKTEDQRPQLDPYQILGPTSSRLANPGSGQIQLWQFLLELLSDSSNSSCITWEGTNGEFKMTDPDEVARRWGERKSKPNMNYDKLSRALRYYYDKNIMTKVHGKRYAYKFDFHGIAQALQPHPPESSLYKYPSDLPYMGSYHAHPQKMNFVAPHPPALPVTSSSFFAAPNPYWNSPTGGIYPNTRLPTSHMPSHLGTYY
To be noted: protein: recombinant; tags: N-terminal GST; dsDNA, one strand shown. In short, it runs like this: as §1

The target in experiment [5] is ELF1 (Homo sapiens, UniProt P32519 1-619). To be noted: protein: recombinant; tags: N-terminal GST; dsDNA, one strand shown. An outline of the steps:
as §1

Experiment [6] has as its target T5, EHF (Homo sapiens, UniProt Q9NZC4 1-300).
T5 sequence: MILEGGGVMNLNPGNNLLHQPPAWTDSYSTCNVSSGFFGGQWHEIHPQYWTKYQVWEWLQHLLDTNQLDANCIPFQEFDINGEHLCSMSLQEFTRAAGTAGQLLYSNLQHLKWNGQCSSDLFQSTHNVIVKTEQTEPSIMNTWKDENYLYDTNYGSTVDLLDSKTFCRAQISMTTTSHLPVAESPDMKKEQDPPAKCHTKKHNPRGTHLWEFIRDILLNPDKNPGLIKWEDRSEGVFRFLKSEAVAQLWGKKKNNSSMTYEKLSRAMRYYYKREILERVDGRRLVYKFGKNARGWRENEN
To be noted: protein: recombinant; tags: N-terminal GST; dsDNA, one strand shown. An outline of the steps: as §1

For experiment [7], the target named is SPI1 (Homo sapiens, UniProt P17947 1-270). To be noted: protein: recombinant; tags: N-terminal GST; dsDNA, one strand shown. An outline of the steps: as §1
Experiment [8] concerns the target SPIB (Homo sapiens, UniProt Q01892 1-262). To be noted: protein: recombinant; tags: N-terminal GST; dsDNA, one strand shown. An outline of the steps: as §1
Experiment [9] has as its target T6, ELK3 (Homo sapiens, UniProt P41970 1-407).
T6 sequence: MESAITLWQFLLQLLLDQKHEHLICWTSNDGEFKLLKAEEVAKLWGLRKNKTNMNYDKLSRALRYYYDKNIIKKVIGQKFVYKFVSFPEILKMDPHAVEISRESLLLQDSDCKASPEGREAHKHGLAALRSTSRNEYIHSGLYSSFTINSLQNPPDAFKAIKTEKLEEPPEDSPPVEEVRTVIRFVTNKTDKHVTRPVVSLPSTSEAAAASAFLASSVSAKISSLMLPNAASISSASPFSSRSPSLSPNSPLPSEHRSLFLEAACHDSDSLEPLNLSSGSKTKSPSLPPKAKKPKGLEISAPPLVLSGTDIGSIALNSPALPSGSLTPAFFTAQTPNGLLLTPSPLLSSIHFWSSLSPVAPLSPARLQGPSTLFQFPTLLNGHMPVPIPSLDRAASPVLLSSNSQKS
To be noted: protein: recombinant; tags: N-terminal GST; dsDNA, one strand shown. An outline of the steps: as §1

In experiment [10] the target is T7, FEV (Homo sapiens, UniProt Q99581 1-238).
T7 sequence: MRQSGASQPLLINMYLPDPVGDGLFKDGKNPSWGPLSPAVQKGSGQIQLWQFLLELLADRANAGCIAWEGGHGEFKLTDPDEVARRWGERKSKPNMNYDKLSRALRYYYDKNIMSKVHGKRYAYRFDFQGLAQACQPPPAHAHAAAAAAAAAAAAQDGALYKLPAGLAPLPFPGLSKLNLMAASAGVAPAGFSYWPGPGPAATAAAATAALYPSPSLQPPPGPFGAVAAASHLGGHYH
As to conditions: protein: recombinant; tags: N-terminal GST; dsDNA, one strand shown. An outline of the steps: as §1

Experiment [11] concerns the target ETV5 (Homo sapiens, UniProt P41161 1-510). To be noted: protein: recombinant; tags: N-terminal GST; dsDNA, one strand shown. An outline of the steps:
as §1

The target of experiment [12] is HSF1 (Homo sapiens, UniProt Q00613 1-529). As to conditions: protein: recombinant; tags: N-terminal GST; chain copies: 3; dsDNA, one strand shown. An outline of the steps:
as §1

The target in experiment [13] is T8, SPIC (Homo sapiens, UniProt Q8N5J4 1-248).
T8 sequence: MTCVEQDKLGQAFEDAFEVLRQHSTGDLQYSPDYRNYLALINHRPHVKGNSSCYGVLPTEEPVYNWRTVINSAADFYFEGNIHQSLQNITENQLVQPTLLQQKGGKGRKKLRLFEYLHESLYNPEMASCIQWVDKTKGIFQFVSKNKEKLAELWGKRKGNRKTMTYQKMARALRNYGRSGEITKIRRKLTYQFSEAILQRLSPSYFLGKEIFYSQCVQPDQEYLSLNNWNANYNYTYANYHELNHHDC
To be noted: protein: recombinant; tags: N-terminal GST; dsDNA, one strand shown. An outline of the steps: as §1

In experiment [14] the target is ELF4 (Homo sapiens, UniProt Q99607 1-663). As to conditions: protein: recombinant; tags: N-terminal GST; dsDNA, one strand shown. An outline of the steps: as §1
ELF4, sequence (Q99607 whole entry): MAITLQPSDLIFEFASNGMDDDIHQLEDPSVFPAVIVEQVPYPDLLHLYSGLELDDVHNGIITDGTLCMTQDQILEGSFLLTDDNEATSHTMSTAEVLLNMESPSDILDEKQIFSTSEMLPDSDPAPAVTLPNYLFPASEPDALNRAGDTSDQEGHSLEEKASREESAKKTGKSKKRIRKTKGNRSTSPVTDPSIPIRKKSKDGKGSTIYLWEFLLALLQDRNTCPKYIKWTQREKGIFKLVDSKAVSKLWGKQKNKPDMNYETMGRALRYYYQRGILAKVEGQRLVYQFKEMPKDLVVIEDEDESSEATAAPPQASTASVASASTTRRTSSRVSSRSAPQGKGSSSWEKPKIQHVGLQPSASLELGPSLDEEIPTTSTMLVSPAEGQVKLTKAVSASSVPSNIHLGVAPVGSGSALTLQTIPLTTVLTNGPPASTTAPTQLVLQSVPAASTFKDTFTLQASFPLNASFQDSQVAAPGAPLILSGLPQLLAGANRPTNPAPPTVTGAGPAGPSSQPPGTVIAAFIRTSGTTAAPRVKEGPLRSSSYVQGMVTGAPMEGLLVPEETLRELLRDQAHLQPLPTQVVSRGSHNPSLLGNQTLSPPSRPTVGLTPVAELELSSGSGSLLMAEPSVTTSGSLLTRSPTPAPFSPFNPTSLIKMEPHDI
Experiment [15] has as its target T9, ELK4 (Homo sapiens, UniProt P28324-2 1-405).
T9 sequence: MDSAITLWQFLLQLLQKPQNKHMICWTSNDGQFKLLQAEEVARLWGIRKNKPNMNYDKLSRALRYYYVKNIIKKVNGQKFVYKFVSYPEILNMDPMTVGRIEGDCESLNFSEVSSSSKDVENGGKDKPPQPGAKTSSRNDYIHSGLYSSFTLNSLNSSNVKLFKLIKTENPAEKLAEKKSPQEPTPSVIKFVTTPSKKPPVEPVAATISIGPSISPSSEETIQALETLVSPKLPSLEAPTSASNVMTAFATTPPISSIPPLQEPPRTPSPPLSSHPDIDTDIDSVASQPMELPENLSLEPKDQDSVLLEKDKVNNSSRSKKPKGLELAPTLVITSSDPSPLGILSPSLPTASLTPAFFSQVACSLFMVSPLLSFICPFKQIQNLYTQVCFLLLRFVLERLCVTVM
To be noted: protein: recombinant; tags: N-terminal GST; dsDNA, one strand shown. In short, it runs like this: as §1

The target of experiment [16] is T10, ETV2 (Homo sapiens, UniProt O00321 1-342).
T10 sequence: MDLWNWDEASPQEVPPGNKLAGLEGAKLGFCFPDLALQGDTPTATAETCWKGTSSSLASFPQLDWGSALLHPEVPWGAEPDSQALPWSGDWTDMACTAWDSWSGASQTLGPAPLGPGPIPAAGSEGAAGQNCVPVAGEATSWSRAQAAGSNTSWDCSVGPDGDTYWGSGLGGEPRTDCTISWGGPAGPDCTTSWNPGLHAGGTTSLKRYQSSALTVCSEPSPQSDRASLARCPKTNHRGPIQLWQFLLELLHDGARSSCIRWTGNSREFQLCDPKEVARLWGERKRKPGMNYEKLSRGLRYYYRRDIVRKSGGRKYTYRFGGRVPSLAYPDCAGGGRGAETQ
To be noted: protein: recombinant; tags: N-terminal GST; dsDNA, one strand shown. An outline of the steps: as §1

Experiment [17] addresses T11, ELF3 (Homo sapiens, UniProt P78545 1-371).
T11 sequence: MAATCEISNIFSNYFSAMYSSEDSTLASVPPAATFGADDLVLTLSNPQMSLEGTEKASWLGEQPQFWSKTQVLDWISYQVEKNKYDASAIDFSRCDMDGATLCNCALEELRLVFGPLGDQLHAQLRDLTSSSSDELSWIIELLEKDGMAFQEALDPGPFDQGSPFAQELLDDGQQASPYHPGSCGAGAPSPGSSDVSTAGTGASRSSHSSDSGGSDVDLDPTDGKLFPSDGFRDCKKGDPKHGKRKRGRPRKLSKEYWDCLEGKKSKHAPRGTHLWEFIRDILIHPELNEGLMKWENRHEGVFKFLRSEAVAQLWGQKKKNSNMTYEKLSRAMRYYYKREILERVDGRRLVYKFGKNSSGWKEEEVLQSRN
As to conditions: protein: recombinant; tags: N-terminal GST; dsDNA, one strand shown. In short, it runs like this: as §1

Experiment [18] has as its target CRX (Homo sapiens, UniProt O43186 1-299). As to conditions: protein: recombinant; tags: N-terminal GST; dsDNA, one strand shown. In short, it runs like this:
as §1

Experiment [19] concerns the target ETV1 (Homo sapiens, UniProt P50549 1-477). To be noted: protein: recombinant; tags: N-terminal GST; dsDNA, one strand shown. In short, it runs like this: as §1

CRX, sequence (O43186 whole entry): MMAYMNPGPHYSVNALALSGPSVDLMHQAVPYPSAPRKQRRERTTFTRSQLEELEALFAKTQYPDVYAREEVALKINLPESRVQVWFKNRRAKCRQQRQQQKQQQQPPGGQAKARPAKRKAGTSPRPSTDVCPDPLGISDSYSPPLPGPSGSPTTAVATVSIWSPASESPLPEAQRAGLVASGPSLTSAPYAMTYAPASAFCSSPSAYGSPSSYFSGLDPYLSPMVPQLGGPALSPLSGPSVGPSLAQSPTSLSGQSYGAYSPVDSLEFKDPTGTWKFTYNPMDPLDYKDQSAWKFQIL
ETV1, sequence (P50549 whole entry): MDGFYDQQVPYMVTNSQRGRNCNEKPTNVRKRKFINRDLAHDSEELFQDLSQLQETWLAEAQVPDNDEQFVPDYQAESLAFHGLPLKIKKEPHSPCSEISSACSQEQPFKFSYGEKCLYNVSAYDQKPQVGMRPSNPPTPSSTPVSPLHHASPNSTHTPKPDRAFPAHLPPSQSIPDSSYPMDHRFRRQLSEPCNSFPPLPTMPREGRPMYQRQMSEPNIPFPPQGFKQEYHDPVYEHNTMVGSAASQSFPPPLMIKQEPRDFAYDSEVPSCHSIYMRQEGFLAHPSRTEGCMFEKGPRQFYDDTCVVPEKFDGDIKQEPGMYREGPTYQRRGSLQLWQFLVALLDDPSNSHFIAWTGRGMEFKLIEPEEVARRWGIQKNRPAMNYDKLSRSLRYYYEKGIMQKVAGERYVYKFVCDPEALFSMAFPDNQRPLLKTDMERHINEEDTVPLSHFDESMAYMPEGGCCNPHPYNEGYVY
ETV5, sequence (P41161 whole entry): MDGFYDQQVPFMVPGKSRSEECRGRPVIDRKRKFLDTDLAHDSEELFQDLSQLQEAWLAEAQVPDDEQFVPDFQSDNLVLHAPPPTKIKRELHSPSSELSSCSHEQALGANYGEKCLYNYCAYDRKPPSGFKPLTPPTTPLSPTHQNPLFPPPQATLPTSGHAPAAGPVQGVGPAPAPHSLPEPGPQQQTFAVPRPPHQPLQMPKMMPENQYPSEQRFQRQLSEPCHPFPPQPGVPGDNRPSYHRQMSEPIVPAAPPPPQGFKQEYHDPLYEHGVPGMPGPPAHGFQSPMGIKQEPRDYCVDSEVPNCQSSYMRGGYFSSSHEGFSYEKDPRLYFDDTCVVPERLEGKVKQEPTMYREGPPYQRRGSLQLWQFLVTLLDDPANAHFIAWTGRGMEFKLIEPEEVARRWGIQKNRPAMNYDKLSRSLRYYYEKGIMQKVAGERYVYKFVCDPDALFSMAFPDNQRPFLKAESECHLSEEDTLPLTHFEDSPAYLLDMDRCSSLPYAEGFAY
SPIB, sequence (Q01892 whole entry): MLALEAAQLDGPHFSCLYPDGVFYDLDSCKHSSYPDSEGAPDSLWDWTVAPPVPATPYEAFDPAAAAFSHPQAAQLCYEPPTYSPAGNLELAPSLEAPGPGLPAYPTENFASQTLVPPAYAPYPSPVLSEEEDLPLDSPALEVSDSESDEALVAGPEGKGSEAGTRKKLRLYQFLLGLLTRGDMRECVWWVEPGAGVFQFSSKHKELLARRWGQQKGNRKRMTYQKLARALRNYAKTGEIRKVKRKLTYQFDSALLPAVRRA
HSF1, sequence (Q00613 whole entry): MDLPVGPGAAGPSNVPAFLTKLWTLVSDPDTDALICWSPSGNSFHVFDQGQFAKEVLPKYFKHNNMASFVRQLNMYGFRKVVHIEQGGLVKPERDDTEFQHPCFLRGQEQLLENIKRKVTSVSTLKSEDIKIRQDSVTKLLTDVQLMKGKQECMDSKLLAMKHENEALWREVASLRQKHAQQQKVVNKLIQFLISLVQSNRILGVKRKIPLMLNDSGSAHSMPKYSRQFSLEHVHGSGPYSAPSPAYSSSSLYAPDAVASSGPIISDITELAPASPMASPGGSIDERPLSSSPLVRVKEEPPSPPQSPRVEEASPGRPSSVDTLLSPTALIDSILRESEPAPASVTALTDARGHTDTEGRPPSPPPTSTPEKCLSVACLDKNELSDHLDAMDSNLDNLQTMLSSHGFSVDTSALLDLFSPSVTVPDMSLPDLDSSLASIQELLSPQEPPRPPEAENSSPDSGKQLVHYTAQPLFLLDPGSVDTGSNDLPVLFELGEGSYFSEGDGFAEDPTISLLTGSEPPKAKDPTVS
ELF1, sequence (P32519 whole entry): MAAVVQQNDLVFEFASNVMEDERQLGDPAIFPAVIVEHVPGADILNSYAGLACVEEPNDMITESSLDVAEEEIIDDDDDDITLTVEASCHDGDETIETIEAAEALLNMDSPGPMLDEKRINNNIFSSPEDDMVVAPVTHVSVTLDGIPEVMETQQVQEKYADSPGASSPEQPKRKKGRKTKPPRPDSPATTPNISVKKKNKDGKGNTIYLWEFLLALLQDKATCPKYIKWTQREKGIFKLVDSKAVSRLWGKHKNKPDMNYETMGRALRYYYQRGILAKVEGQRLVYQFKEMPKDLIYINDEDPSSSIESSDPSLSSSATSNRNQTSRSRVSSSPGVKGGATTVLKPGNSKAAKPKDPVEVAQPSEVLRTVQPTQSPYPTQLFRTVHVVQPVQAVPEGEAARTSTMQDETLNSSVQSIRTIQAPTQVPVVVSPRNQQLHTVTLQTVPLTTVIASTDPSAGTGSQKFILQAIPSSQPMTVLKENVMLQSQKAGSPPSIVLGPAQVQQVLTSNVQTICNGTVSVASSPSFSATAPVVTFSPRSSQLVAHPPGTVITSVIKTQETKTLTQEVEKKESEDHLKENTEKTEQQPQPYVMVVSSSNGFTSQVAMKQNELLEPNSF

In the case of CCTACA, the binding signal in [1] was 1.35 fold enrichment (6-mer frequency, TF over GST control); in experiment [2], 1.26 fold enrichment (6-mer frequency, TF over GST control); in experiment [3] it was 1.33 fold enrichment (6-mer frequency, TF over GST control); in experiment [4] it was 1.21 fold enrichment (6-mer frequency, TF over GST control); in [5], 1.19 fold enrichment (6-mer frequency, TF over GST control); in [6] it was 1.18 fold enrichment (6-mer frequency, TF over GST control). Further, the binding signal is 1.16 fold enrichment (6-mer frequency, TF over GST control) in experiment [7]; 1.17 fold enrichment (6-mer frequency, TF over GST control) in experiment [8]; 1.19 fold enrichment (6-mer frequency, TF over GST control) in experiment [9]; 1.18 fold enrichment (6-mer frequency, TF over GST control) in experiment [10]; 1.26 fold enrichment (6-mer frequency, TF over GST control) in experiment [11]; 1.07 fold enrichment (6-mer frequency, TF over GST control) in experiment [12]. Moreover, the binding signal is 1.35 fold enrichment (6-mer frequency, TF over GST control) in [13]; 1.22 fold enrichment (6-mer frequency, TF over GST control) in experiment [14]; 1.31 fold enrichment (6-mer frequency, TF over GST control) in experiment [15]; 1.13 fold enrichment (6-mer frequency, TF over GST control) in experiment [16]; 1.13 fold enrichment (6-mer frequency, TF over GST control) in experiment [17]; 1.01 fold enrichment (6-mer frequency, TF over GST control) in [18]. The binding signal in experiment [19] is 1.16 fold enrichment (6-mer frequency, TF over GST control).

(Values after publication PMC7862700, “An all-to-all approach to the identification of sequence-specific readers for epigenetic DNA modifications on cytosine”.)
